The campaign covered roughly 69,000 compounds. About 8,600 (12%) showed an effect of 50% or more. The list comes from a sample in which strong results are over-represented; it also holds similar structures and randomly drawn compounds.
system: Plasmodium berghei; assay: Screen against P. berghei liver stage (PbLuc), transformed with Luciferase, at 10uM; type: functional, HepG2; settings: tested at 10 uM

| SMILES | INHIBITION [%] |
| --- | --- |
| CNC(=O)CC1c2cccnc2C(=O)N1Cc1ccccc1 (stereo not drawn) | 19.2 |
| CN(C)CC(=O)N1CC2(CCN(Cc3ccccc3)C2)C1 | -2.35 |
| COc1ccc(CCC(=O)Nc2ccncc2C)cc1 | 12.8 |
| O=C1[C@@H]2C[C@H](O)CCN2C(=O)CN1CCSc1ccccn1 | -19.41 |
| CN(C)C[C@H]1OC[C@@H]2CN(C(=O)NCc3cccnc3)CC[C@@H]21 | 5.63 |
| CN(C(=O)c1ccccc1Cl)C1CCN(c2ccccn2)CC1 | 28.6 |
| O=C(NC1(c2nccs2)CCCC1)c1cc(C2CC2)on1 | 36.5 |
| N#Cc1cccc(CN2CCCC2c2ccc[nH]2)c1 (stereo not drawn) | 50.7 |
| Cc1[nH]nc(CCC(=O)NCC2CCN(C3CCCCC3)C2)c1C (stereo not drawn) | -57.5 |
| CN(C)CCNC(=O)CCC1CCN(C(=O)c2ccc(O)cn2)CC1 | 26.8 |
| COc1cccc(CNc2cccnc2-n2cccn2)c1OC | 17.3 |
| Cc1nccc(NCc2cc3n(n2)CCCN(C(=O)C2CCC2)C3)n1 | 21.1 |
| CC(C)=CCC1(C(=O)O)CCCN(c2ccnc(C)n2)C1 (stereo not drawn) | 47.4 |
| Cc1cnc2n(c1=O)C(CC(=O)NCc1cccnc1)CS2 (stereo not drawn) | 40.9 |
| Cn1ncc(N2CCC(CNC3Cc4ccccc4C3)C2)cc1=O (stereo not drawn) | 58.7 |
| COc1c(C)cnc(CN2CCn3c(C)nnc3C2)c1C | -7.53 |
| CNC(=O)[C@@H]1C[C@@H](N)CN1c1nc(N2CCCC2)nc(C)c1C | 45.3 |
| O=C(Cc1ccc(Cl)s1)Nc1ccc2c(c1)C(=O)NC2=O | -97.9 |
| Cc1nn(CCC(=O)NC2CCCOC2)c(C)c1C (stereo not drawn) | 3.35 |
| NC(=O)c1cc2c(nc1CCOCc1ccccc1)CCC2 | 20.3 |
| COc1cccc(CNc2c(C)nn(C(C)C)c2C)c1 | 31.3 |
| Cc1nc(CN2CCN(c3ccc4nncn4n3)C(C)C2)oc1C (stereo not drawn) | 7.27 |

| SMILES | INHIBITION [%] |
| --- | --- |
| CCc1nc(CN(C)C2CCN(CCc3cccs3)C2)no1 (stereo not drawn) | -79.1 |
| CCSCCNc1nc2c(s1)c(C)nn2C | 25.8 |
| CC(C)CC(O)C1CCN(C(=O)c2coc(CN3CCOCC3)c2)CC1 (stereo not drawn) | 16.7 |
| CCN(Cc1ccc(O)c(C(=O)O)c1)CC1CCOCC1 | 7.65 |
| CN(C)c1ccc(C(=O)Nc2ccn(CCc3ccncc3)n2)cc1 | 5.91 |
| O=C(O)c1ccc(CC2CCN(S(=O)(=O)N3CCOCC3)C2)cc1 (stereo not drawn) | 32.5 |
| C=c1ncsc1=C1NC(c2cccc(CN3CCOCC3)c2)=NO1 | 12.6 |
| Cc1cccc(CN(Cc2ccccn2)S(=O)(=O)N(C)C)c1 | -1.38 |
| O=S(=O)(Cc1ccc(F)cc1)NCCc1nnc2n1CCC2 | 30.5 |
| O=C(NC1CC1)N1CCCC2(CCCCN2)C1 (stereo not drawn) | 13.7 |
| CCN1C(=O)C2(CCOCC2)c2cc(NC(=O)c3csnn3)ccc21 | -35.2 |
| Cc1ccccc1-n1cc(C2=CCN(CCn3cc[nH]c3=O)CC2)cn1 | 69.4 |
| Cc1ncc(CNCC(C)O)c2cc(C(=O)c3ccc(Br)cc3)oc12 (stereo not drawn) | 50.5 |
| Cc1cccc(N2CCN(C(=O)CCc3ccsc3)C(C)C2)n1 (stereo not drawn) | -16.8 |
| c1cnn(Cc2cn3c(n2)CN(Cc2nccs2)CC3)c1 | 16.6 |
| Cc1nc(CN2C[C@@H]3CN(C(=O)C4(C#N)CC4)C[C@@H]3C2=O)cs1 | -20.2 |
| CC(=O)N1[C@H](CN(C)C)C[C@@H]2CN(C(=O)c3occc3C)CC[C@@H]21 | 12.4 |
| COC(=O)CCN(C)C(=O)c1csc(Cc2ccccc2F)n1 | 91.3 |
| COc1ccc(NC(=O)Cc2c(C)nn(C)c2C)cc1F | 47.3 |
| CC(C1CCN(C(=O)c2coc(CN3CCOCC3)c2)CC1)N(C)C (stereo not drawn) | 35.8 |
| Cc1cc(C)c2nc(CN3CCOCC(O)C3)cc(O)c2c1 (stereo not drawn) | 17.6 |
| Cc1nc(CN2CCCC(NCc3cccc4ccccc34)C2)no1 (stereo not drawn) | -18.8 |

| SMILES | INHIBITION [%] |
| --- | --- |
| COCCOCCSc1nnc(Cc2ccccc2F)o1 | 6.88 |
| COC(=O)c1ccc(C2SC(C)=Nc3c2c(=O)[nH]n3C2CCCC2)cc1 (stereo not drawn) | 76.3 |
| Clc1cccc(C(NCc2ncc[nH]2)c2ccccn2)c1 (stereo not drawn) | 83.2 |
| CCOCC1CCN(C(=O)C(c2ccc(F)cc2)N(C)C)CC1 (stereo not drawn) | 17.5 |
| Cc1cc(CCC(=O)NCc2ncc[nH]2)ccc1Br | 54.8 |
| Cc1ccc(CN2C[C@H](OCCN(C)C)[C@H]3COC[C@H]32)o1 | 14.6 |
| COC(=O)C1CCN(C(=O)c2nnc3ccc(Cl)cc3n2)CC1 | 52.4 |
| CSCC(=O)N(C)Cc1noc(-c2ccccc2)n1 | 55.9 |
| CN1CCCN(c2cnn(Cc3ccncc3)c(=O)c2)CC1 | 54.8 |
| COc1cccc(CCC(=O)N2CCN(Cc3noc(C)n3)CC2)c1 | -30.7 |
| O=C(c1ccc(F)cc1Cl)N1CCn2c(nnc2C(F)(F)F)C1 | 68.8 |
| CC(C)Nc1cc(-c2c[nH]nc2C2CCN(C(=O)C3CC3)C2)ccn1 (stereo not drawn) | 87.85 |
| Cn1cc(CN2C[C@H]3CCC[C@@]3(COCC3CC3)C2)cn1 | 8.6 |
| CN1CCO[C@H]2CN(S(=O)(=O)c3ccc(C#N)cc3)C[C@H]21 | 5.63 |
| c1cc(-c2ccc3nc(C4CCN(CC5CC5)CC4)nn3c2)ccn1 | 47.9 |
| CN(C)C(=O)c1cccn1-c1ccc2c(c1)OCCO2 | 9.16 |
| CCC(=O)Nc1nnc(CCOc2ccccc2)s1 | -17.2 |
| Cc1cnn(C2CN(CC(=O)NCCOc3ccccc3)C2)c1 | 3.15 |
| N#Cc1ccccc1C(=O)N1C[C@@H]2CC[C@H]1CN(c1ncccn1)C2 | 12.9 |
| CCn1cc(CN2CCCN(C(=O)c3sc(C)nc3C)CC2)cn1 | 7.08 |
| O=C(NCc1cnc2n1CCN(CC1CC1)C2)C1CC1 | -30 |
| CC(C)c1n[nH]c(C2CN(C(=O)CCn3ccccc3=O)CCO2)n1 (stereo not drawn) | 5.97 |

| SMILES | INHIBITION [%] |
| --- | --- |
| CC(=O)NCCOc1c(Cl)cccc1Cl | 22 |
| Cc1nccn1-c1ccc(CNS(=O)(=O)N2CCCCC2C)cn1 (stereo not drawn) | 43.9 |
| CSc1ccc(CNC2CCCc3c2cnn3C)cc1 (stereo not drawn) | -46.8 |
| O=C1CCCCN1CCCNCc1cnc(C2CCC2)s1 | 3.87 |
| CCOCC(=O)Nc1ncn(Cc2cccc(Br)c2)n1 | 61.8 |
| CCn1ncc(CN(C)C(=O)c2ccn(C)n2)c1C | 30 |
| Cc1ccc(NC(=O)C2CSCN2C(=O)c2cccnc2)c(C)c1 (stereo not drawn) | 0.8 |
| CCN1CCC(CNC(=O)c2cc(Cl)c[nH]2)CC1 | 7.39 |
| O=C(CN1CC(c2nc(-c3ccco3)no2)C1)NCC1CCCO1 (stereo not drawn) | 17.7 |
| O[C@@H]1CN(c2noc(C3CC3)n2)CC[C@H]1c1ccc2ccccc2c1 | 51.2 |
| Cc1ccc(CN2CCN(Cc3ccc4nonc4c3)CC2=O)cc1 | 5.78 |
| Cc1nc(C(=O)NCc2ccc(N3CCNC(=O)C3)c(F)c2)cs1 | -11.7 |
| CN1CCN(CCCNC(=O)C2CCCCC2)CC1 | -24 |
| O=C(CC1CCCCC1)NC1CCCCNC1=O (stereo not drawn) | -65.3 |
| NC(=O)C1(CCCc2ccccn2)CCCN(c2ncccn2)C1 (stereo not drawn) | -6.3 |
| c1ccc(N2CCC(c3ccncc3)CC2)cc1 | 65.2 |
| COCCCS(=O)(=O)N1CCN(c2cccc(O)c2)CC1 | 14.6 |
| COc1ccc(C(=O)NCC(c2cccn2C)N2CCCC2)c(OC)c1 (stereo not drawn) | -11.1 |
| CN1CCN(c2ccc(F)cc2NC(=O)NCCn2ccnc2)CC1 | 37.9 |
| Cc1ccncc1NC(=O)C1CSc2ncc(C)c(=O)n2C1 (stereo not drawn) | 43.8 |
| Cc1nn(C)c(N2CCOCC2)c1CNCc1ccc(CO)c(F)c1 | -35.7 |
| O=C(Cc1ccc2c(c1)CCC2)NCCNc1cnccn1 | 8.64 |

| SMILES | INHIBITION [%] |
| --- | --- |
| Cc1cc(NCc2csc(C)n2)no1 | 29.4 |
| CC(C)(C)CC(=O)NCC(=O)Nc1ccn(Cc2ccccc2)n1 | 21.6 |
| CCC(=O)NCc1cc(Br)c(OC)c(OC)c1 | -4.74 |
| CNCC(=O)N1CCCC1c1cncc(Oc2ccc(F)cc2)n1 (stereo not drawn) | 38.2 |
| CCN(Cc1ccccc1)C(=O)CN1CCCC(Cn2cncn2)C1 (stereo not drawn) | 63.9 |
| CN(C)S(=O)(=O)N1C[C@H]2CC[C@@H](C1)N(Cc1ccc(F)c(F)c1)C2 | 0.825 |
| O=C(CN1CCOC(Cn2cccn2)C1)Nc1nccs1 (stereo not drawn) | 53.3 |
| O=C(NCC1(N2CCOCC2)CCSC1)Nc1ccccn1 (stereo not drawn) | 18.6 |
| CN(Cc1cnn(C)c1)C1CCCN(Cc2noc(C3CC3)n2)C1 (stereo not drawn) | 14.9 |
| O=C(CCC1CCCO1)NS(=O)(=O)c1ccc(Cl)cc1 (stereo not drawn) | -11.4 |
| COCCN(C)C[C@@H]1CCC[C@@H]2CN(c3ncccn3)C[C@@H]21 | 26 |
| Cc1nn(C)cc1CN1CCCC1c1cccc(Nc2nccs2)n1 (stereo not drawn) | 23.25 |
| Cc1noc(CN2CCN(C(=O)c3ccccn3)CC2)n1 | 37.3 |
| CCS(=O)(=O)N(C)c1ccc(C(=O)N2CCCC(C)C2)cc1 (stereo not drawn) | 60.1 |
| NCCn1nc(C2CCN(Cc3ccccc3)C2)c2nccnc21 (stereo not drawn) | 60.5 |
| O=C(C[C@@H]1COC[C@H]2CN(CC3CC3)C[C@@H]12)NCc1cccnc1 | 53.4 |
| COCCOc1ccc(CNc2nc3ccccc3o2)cn1 | -11.5 |
| COc1ccc2c(c1)OCC(Cc1cc(N3CCCC3)cnn1)C2 (stereo not drawn) | -43.7 |
| CCN(CC)c1ccc2ccc(C(=O)N3CCCCO3)cn12 | 68.9 |
| Cn1cc(C2CCCN2C(=O)c2cnc(-c3ccccn3)s2)cn1 (stereo not drawn) | -59.7 |
